Several values for one entry are separate records, joined by “and”; a condition that tells them apart may be missing. Identical values can stand only once. Values without a mark were called inactive. Results filed as inconclusive are left out. Entries that show only a call come without a potency. Activity calls are given as the source filed them. Unless noted, calls come from the whole dose curve; as a rule, active = well fitted curve in the direction sought with a large enough effect; inconclusive = small, poorly fitted or top-dose-only effect, or another doubt; inactive = no such curve, though single readings can be large; an effect the other way counts as inactive or inconclusive.
Tests used:
[1] = molecular target: Mitogen-activated protein kinase 10 (Mus musculus) (UniProt Q61831); assay: JNK3 AlphaScreen Assay (AID 530; active = well fitted curve in either direction with a large enough effect, not every such curve was filed as active;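 note: kinase came from lysate of stimulated human HepG2 cells; signal reports phosphorylation of biotinylated GST-cJun 1-79 at Ser73 with 10 µM ATP; series mostly up to about 57 µM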)
Summary of the method: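 HepG2 lysate (IL-1b/TNFa pre-activated) + biotin-GST-cJun 1-79 + anti-pSer73 cJun; cpd titration, 15 min RT; ATP 10 uM start; Tris pH 7.6, MgCl2, DTT, vanadate; beads in EDTA buffer; AlphaScreen.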

[2] = MultiTox-Fluor Cytotoxicity Assay - LYMP1-001 - Live Cells (AID 947)
[3] = MultiTox-Fluor Cytotoxicity Assay - LYMP1-003 - Dead Cells (AID 961); note: nearly all actives have a fitted effect of over 70% in size
Summary of the method: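 Human lymphoblastoid LYMP1-003 cells (2500/well) were treated with compounds for 16 hr at 37 C in complete medium. Dead-cell protease release was read by bis-AAF-R110 fluorescence (Ex/Em 485/520). AC50 came from Hill fits, normalized to DMSO and 15 uM tetraoctylammonium bromide.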

[4] = MultiTox-Fluor Cytotoxicity Assay - LYMP1-003 - Live Cells (AID 962);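 note: cells exposed to compound for 16 hours at 37 °C; cytotoxic hits lower the live-cell protease signal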
Summary of the method: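 Readout: live-cell fluorescence (Ex/Em=405/510) from GF-AFC cleavage after 60 min MultiTox-Fluor reagent at room temperature. Lymphoblastoid LYMP1-003 cells, 16 hr compound treatment, 37 C. Concentration-response fitted to standard Hill equation for AC50.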

[5] = Cell Viability - LYMP2-011 (AID 969);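 note: cells exposed to compound for 24 hours; nearly all actives have a fitted effect of over 60% in size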; note: potency is the fitted concentration of half-maximal effect
Summary of the method: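 Luminescent ATP read-out (CellTiter-Glo, 30 min RT) after 24 hr compound exposure at 37 C in human lymphoblastoid cells, 2500 cells/well. Decreasing ATP indicates cytotoxicity; AC50 from standard Hill fit.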

[6] = Cell Viability - LYMP2-013 (AID 970); note: nearly all actives have a fitted effect of over 55% in size; note: potency is the fitted concentration of half-maximal effect
Summary of the method: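 CellTiter-Glo luminescence (cellular ATP) read after 30 min at RT. Cells: human lymphoblastoid line, 2500/well, 24 hr compound exposure at 37 C. Tetraoctylammonium bromide positive control; AC50 via standard Hill fit of qHTS titrations.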

[7] = Cell Viability - LYMP2-021 (AID 974);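 note: compound exposure lasts 24 hours at 37 °C; nearly all actives have a fitted effect of over 55% in size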; note: potency is the fitted concentration of half-maximal effect
Summary of the method: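 ATP luminescence (CellTiter-Glo, 30 min RT) after 24 h compound exposure at 37 C; 2500 human lymphoblastoid cells/well, 5 h settle beforehand. Cytotoxicity = concentration-dependent ATP drop, AC50 by Hill fit.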

[8] = Cell Viability - LYMP2-010 (AID 981);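 note: cells exposed to compound for 24 hours at 37 °C; nearly all actives have a fitted effect of over 55% in size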; note: potency is the fitted concentration of half-maximal effect
Summary of the method: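 qHTS cytotoxicity, 1536-well: 2500 cells/well, 5 hr settle, 24 hr compound at 37 C, CellTiter-Glo 30 min RT, luminescence read. Decrease in ATP = toxicity; AC50 via standard Hill equation. Positive control tetraoctylammonium bromide.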

[9] = Cell Viability - LYMP2-022 (AID 987); note: nearly all actives have a fitted effect of over 55% in size; note: potency is the fitted concentration of half-maximal effect
Summary of the method: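 Luminescent ATP read-out (CellTiter-Glo, 30 min, RT) after 24 hr, 37 C compound exposure of 2500 human lymphoblastoid cells/well in complete medium. Cytotoxicity taken as concentration-dependent ATP loss; AC50 from standard Hill equation.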

[10] = molecular target: Vitamin D3 receptor (Homo sapiens) (UniProt P11473); assay: qHTS assay for small molecule antagonists of vitamin D receptor signaling (AID 588541; calls by dose curve;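 note: receptor activated by calcitriol during compound treatment; series mostly up to about 77 µM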)
Summary of the method: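 VDR-UAS-bla HEK293T cells in 2% charcoal-stripped FBS were stimulated with 1-alpha,25-dihydroxyvitamin D3 (3 nM final) plus compound for 16 h at 37 C. The beta-lactamase CCF4 readout was normalized to 50 nM agonist and DMSO, and Hill fits gave IC50.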

[11] = molecular target: Vitamin D3 receptor (Homo sapiens) (UniProt P11473); assay: qHTS assay for small molecule agonists of vitamin D receptor signaling (AID 588543; calls by dose curve)
Summary of the method: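 qHTS in agonist mode: compound titrations stimulate a VDR-driven β-lactamase reporter in HEK293T cells over 16 h at 37 °C. Response normalized to 50 nM 1α,25-dihydroxyvitamin D3 = 100%, DMSO = 0%; Hill fitting gives EC50 and maximal response.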

[12] = qHTS assay for small molecule activators of the human pregnane X receptor (PXR) signaling pathway (AID 720659; call rule not given here)
[13] = Cell Viability - LYMP2-001 (AID 921); note: series mostly up to about 92 µM; nearly all actives have a fitted effect of over 70% in size
Summary of the method: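 qHTS, 1536-well; lymphoblastoid cells, 24 hr compound, 37 C; ATP by CellTiter-Glo, 30 min RT; luminescence; Hill-fit AC50.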

[14] = Cell Viability - LYMP1-003 - Assay at 40 hr (AID 964); note: series mostly up to about 92 µM; nearly all actives have a fitted effect of over 60% in size
Summary of the method: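 LYMP1-003 lymphoblastoid cells, 2500/well; 5 hr preincubation, 40 hr compound exposure, 37 C; CellTiter-Glo 30 min RT; luminescence; Hill-fit AC50. Positive control tetraoctylammonium bromide.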

[15] = Cell Viability - LYMP2-015 (AID 971); note: nearly all actives have a fitted effect of over 55% in size
Summary of the method: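 qHTS cytotoxicity: 2500 cells/well, 5 hr 37 C, compound 24 hr 37 C, CellTiter-Glo 30 min RT, luminescence. Loss of ATP = toxicity; AC50 via standard Hill fit.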

[16] = Cell Viability - LYMP2-018 (AID 985); note: nearly all actives have a fitted effect of over 50% in size
Summary of the method: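 2500 cells/well; 5 hr 37 C; cmpd 24 hr 37 C, complete medium; CellTiter-Glo 30 min RT; luminescence. Tetraoctylammonium bromide positive control. AC50 via Hill fit.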

[17] = Cell Viability - MRC5 (AID 434; calls by dose curve;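 note: potency is the fitted concentration of half-maximal effect; cells exposed to compound for 40 hours at 37 °C; potency reflects cytotoxicity seen as loss of intracellular ATP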); details: MRC5 lung fibroblast viability, qHTS
Summary of the method: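 ATP luminescence read-out (CellTiter-Glo, 20 min RT) after 40 hr, 37 °C compound exposure of 1500 MRC5 cells/well. Data normalized to DMSO (basal) and 100 uM tamoxifen (100% inhibition); AC50 from standard Hill equation.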

[18] = Cell Viability - LYMP2-002 (AID 977); note: series mostly up to about 92 µM
Summary of the method: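 Human lymphoblastoid cells, 2500/well, complete medium; 5 h 37 C settle; compound 24 h 37 C; CellTiter-Glo, 30 min RT; luminescence. Decrease in ATP = cytotoxicity; AC50 via Hill equation.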

[19] = qHTS assay for small molecule antagonists of the retinoid-related orphan receptor gamma (ROR-gamma) signaling pathway - cell viability counter screen (AID 720652; active = well fitted curve in the direction sought with a large enough effect in the repeat runs; an effect the other way counts as inactive or inconclusive;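 note: CHO reporter cells with doxycycline-induced ROR-gamma expression; series mostly up to about 92 µM; compound exposure lasted 16 hr before ATP read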)
Summary of the method: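 CHO RORE-LUC/TET-ROR line, 1,000 cells/well, 37 C 5% CO2 5 hr; cpd or DMSO + doxycycline induction, 16 hr. CellTiter-Glo, 30 min RT, luminescence = ATP content.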

[20] = molecular target: Thyroid hormone receptor beta (Homo sapiens) (UniProt P10828); assay: qHTS assay for small molecule antagonists of thyroid hormone receptor beta signaling (AID 588547; active = well fitted inhibition curve with a large enough effect in the signal ratio, with a control signal flat, not every such curve was filed as active; the % refers to the signal ratio;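 note: cells stimulated with 0.4 nM T3 agonist during compound exposure; series mostly up to about 77 µM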); details: TR-UAS-bla HEK293, beta-lactamase ratio, antagonist mode, 18 h
Summary of the method: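 TR-UAS-bla GripTite HEK293 cells in 2% charcoal/dextran FBS medium; compounds 0.59 nM to 92 uM with T3 at 0.4nM final, 18 h at 37 C. Beta-lactamase read by CCF4 fluorescence (460/530 nm); Hill fits gave IC50 and efficacy.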

Sequence of Vitamin D3 receptor (Homo sapiens) (P11473 whole entry, looked up): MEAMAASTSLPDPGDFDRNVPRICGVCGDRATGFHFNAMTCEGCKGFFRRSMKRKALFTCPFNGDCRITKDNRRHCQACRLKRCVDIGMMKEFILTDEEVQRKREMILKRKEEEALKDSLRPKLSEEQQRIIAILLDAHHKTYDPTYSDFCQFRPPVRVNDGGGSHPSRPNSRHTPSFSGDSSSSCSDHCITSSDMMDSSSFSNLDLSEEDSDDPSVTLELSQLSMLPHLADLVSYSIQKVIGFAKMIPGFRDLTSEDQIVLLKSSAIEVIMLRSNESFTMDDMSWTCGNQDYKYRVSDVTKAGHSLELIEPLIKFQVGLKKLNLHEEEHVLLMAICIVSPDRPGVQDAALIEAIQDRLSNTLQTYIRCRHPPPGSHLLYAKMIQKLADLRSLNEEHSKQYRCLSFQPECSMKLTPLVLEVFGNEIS
Sequence of Thyroid hormone receptor beta (Homo sapiens) (P10828 whole entry, looked up): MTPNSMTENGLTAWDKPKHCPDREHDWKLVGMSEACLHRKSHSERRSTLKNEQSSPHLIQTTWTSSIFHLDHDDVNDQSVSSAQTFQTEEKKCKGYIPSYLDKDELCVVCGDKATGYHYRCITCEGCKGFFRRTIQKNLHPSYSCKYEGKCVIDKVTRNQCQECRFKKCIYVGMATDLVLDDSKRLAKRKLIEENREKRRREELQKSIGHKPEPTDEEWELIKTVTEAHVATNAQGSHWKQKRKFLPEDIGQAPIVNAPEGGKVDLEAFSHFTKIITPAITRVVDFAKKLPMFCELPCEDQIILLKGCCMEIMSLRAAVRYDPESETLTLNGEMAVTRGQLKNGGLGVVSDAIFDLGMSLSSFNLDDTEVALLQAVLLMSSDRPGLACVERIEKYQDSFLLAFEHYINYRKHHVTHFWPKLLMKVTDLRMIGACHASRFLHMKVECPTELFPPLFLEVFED

SMILES	Potency [1]	outcome [2]	Potency [3]	outcome [4]	Potency [5]	Potency [6]	Potency [7]	Potency [8]	Potency [9]	outcome [10]	outcome [11]	outcome [12]	Potency [13]	Potency [14]	Potency [15]	Potency [16]	Potency [17]	Potency [18]	Potency [19]	activity change % (negative = inhibition) [20]
BrCC(Br)(Br)Br	inactive	inactive	inactive	inactive	39.8 µM (active)	25.1 µM (active)	20 µM (active)	12.6 µM (active)	7.94 µM (active)	inactive	inactive	inactive								
Oc1cc(Cl)c(Cl)c(Cl)c1Cl	inactive	inactive		inactive					inactive			inactive	inactive	inactive	inactive	inactive				
O=C(O)CBr	inactive	inactive	inactive	inactive	inactive	inactive	inactive		inactive	inactive	inactive	inactive	inactive	inactive	inactive	inactive	> 92 µM	inactive	inactive	
O=C(O)C(Br)Br	inactive	inactive	inactive	inactive	inactive	inactive	inactive			inactive		inactive	inactive		inactive	inactive		inactive	inactive	8.3%
CCOC(=O)CC(SP(=O)(OC)OC)C(=O)OCC (stereo not drawn)	inactive	inactive	inactive	inactive	inactive	inactive	inactive	inactive	inactive			inactive	inactive	inactive	inactive	inactive		inactive	inactive	-9.27% and -19.3%
Brc1ccc(Oc2ccc(Br)cc2Br)c(Br)c1			inactive	inactive	inactive	inactive	inactive	inactive	inactive	inactive	inactive		inactive	inactive	inactive	inactive	> 92 µM	inactive		4.48%
N#CC(O)c1ccccc1 (stereo not drawn)	inactive	inactive	inactive	inactive	inactive	inactive	inactive	inactive	inactive	inactive	inactive	inactive		inactive	inactive		> 92 µM		inactive	
Cc1cccc(C)c1N	inactive	inactive	inactive	inactive		inactive	inactive	inactive	inactive			inactive	inactive	inactive	inactive			inactive		-2.91%
Cl/C=C/CCl	inactive		inactive	inactive		inactive	inactive	inactive	inactive	inactive	inactive	inactive	inactive	inactive			> 92 µM		inactive	-4.73%
C=CC(=O)OCC(C)C	inactive		inactive			inactive	inactive	inactive	inactive	inactive	inactive	inactive		inactive	inactive	inactive	> 92 µM	inactive	inactive	-1.18%
CN=C=O	inactive	inactive	inactive	inactive		inactive	inactive	inactive	inactive			inactive	inactive	inactive	inactive	inactive	> 92 µM		inactive	-7.41%
O=[N+]([O-])c1c(Cl)c(Cl)c(Cl)c(Cl)c1Cl	inactive	inactive		inactive	inactive	inactive	inactive	inactive	inactive	inactive	inactive	inactive	inactive	inactive	inactive	inactive		inactive		14.8%
CC(Cl)CCl (stereo not drawn)	inactive	inactive	inactive		inactive	inactive	inactive	inactive	inactive	inactive	inactive	inactive	inactive	inactive	inactive	inactive	> 92 µM		inactive	-3.7%
S=c1[nH]c2ccccc2[nH]1			inactive	inactive	inactive	inactive	inactive	inactive	inactive			inactive		inactive	inactive	inactive	> 92 µM	inactive	inactive	-0.89%
O=[N+]([O-])c1cccc(CCl)c1	inactive			inactive		inactive				inactive	inactive	inactive		inactive			> 92 µM	inactive		-16.3%
Nc1ccc(-c2ccc(N)c(Cl)c2)cc1Cl	inactive	inactive			inactive	inactive				inactive	inactive				inactive	inactive				-10.6% and -0.523%
COC(C)(C)C	inactive	inactive	inactive	inactive	inactive	inactive	inactive	inactive	inactive	inactive	inactive	inactive		inactive	inactive	inactive		inactive	inactive	
OCC(Cl)CCl (stereo not drawn)	inactive	inactive	inactive		inactive	inactive	inactive	inactive		inactive	inactive	inactive	inactive	inactive	inactive	inactive	> 92 µM	inactive	inactive	-13.6%
